# Measurements reported in ChEMBL document CHEMBL3988442, “University of Dundee, Small-Polar-MMV Screening Library” (2021).
# The whole screen tested about 69,000 compounds, of which about 1,000 (1.4%) showed an effect of 50% or more. For the sample, strong results were picked, then their nearest neighbours and some compounds at random.
# System: Leishmania donovani
# Assay: Leishmania intramacrophage assay
# Format: functional, organism-based
# Parameters: scale not given: in the data most compounds retested in dose-response had high values
smiles,measurement,setting,value
CCc1cc(NCCc2cnccn2)n2nc(C)c(C)c2n1,Percent Effect,"30.3 µM, […]",3.819%
CNC(=O)[C@H]1CCS(=O)(=O)[C@@H]2CN(Cc3ccc(OC)cc3)C[C@H]12,Percent Effect,"30 µM, 30.03 µM",7.266%
Cc1cccc(C(=O)N2CCCCC2c2nc3cc(F)ccc3[nH]2)n1 (configuration not stated),Percent Effect,"30.3 µM, […]",32.48%
Cc1noc([C@@H]2CC[C@@H]3[C@@H](CCN3c3nnc(C)s3)O2)n1.O=C(O)C(F)(F)F,Percent Effect,"30.3 µM, […]",50.59%
Cc1noc([C@@H]2C[C@@H]3CCN(c4nnc(C)s4)C[C@H]3O2)n1.O=C(O)C(F)(F)F,Percent Effect,"30.3 µM, […]",45.73%
Cc1noc([C@H]2C[C@@H]3CCN(c4nnc(C)s4)C[C@H]3O2)n1.O=C(O)C(F)(F)F,Percent Effect,"30.3 µM, […]",7.673%
O=C(NCCc1nnc2n1CCC2)NCC1(c2ccccc2F)CC1,Percent Effect,"30.3 µM, […]",6.319%
CC(C)NC(=O)C[C@@H]1CCNC[C@@H]1Cc1cc(-c2ccccc2)on1,Percent Effect,"30.3 µM, […]",-4.938%
O=C(NCC1CC2(CO1)CN(c1ncccn1)C2)C1CCC1 (configuration not stated),Percent Effect,"30.3 µM, […]",1.586%
CCOC(=O)N1CCC(NC(=O)Nc2cccnc2OCC)CC1,Percent Effect,30 µM,21.62%
COCCNC(=O)c1cc(-c2ccc3c(c2)CCO3)n[nH]1,Percent Effect,"30.3 µM, […]",-2.658%
O=C(Nc1ccccc1)C1CN(CC2CCOCC2)CC12CCOCC2.O=C(O)C(F)(F)F (configuration not stated),Percent Effect,"30.3 µM, […]",6.071%
O=C(Nc1ccccc1)C1CN(Cc2ccco2)CC12CCOCC2.O=C(O)C(F)(F)F (configuration not stated),Percent Effect,"30.3 µM, […]",14.17%
O=C(Nc1ccccc1)C1CN(CC2CC2)CC12CCOCC2.O=C(O)C(F)(F)F (configuration not stated),Percent Effect,"30 µM, 30.03 µM",52.69%
Cc1nccn1C1CCCN(C(=O)CCNc2ncccn2)C1 (configuration not stated),Percent Effect,30 µM,-4.975%
COc1ncccc1CN1CCc2[nH]nc(C(=O)N(C)C)c2C1,Percent Effect,"30.3 µM, […]",13.46%
FC(F)(F)c1nc(NC2CCCC2)c2ccccc2n1,Percent Effect,"30 µM, 30.03 µM",52.6%
FC(F)(F)c1nc(NC2CCCCC2)c2ccccc2n1,Percent Effect,"30.3 µM, […]",22.7%
FC(F)(F)c1nc(NC2CCc3ncnn3C2)c2ccccc2n1 (configuration not stated),Percent Effect,"30.3 µM, […]",-21.34%
COc1ccc(NC(=O)CCc2c(C)nc3cc(O)nn3c2C)cn1,Percent Effect,"30 µM, 30.03 µM",19.21%
CCC(CC)C(=O)N1CCN(Cc2nc3ccccc3c(=O)[nH]2)CC1,Percent Effect,"30.3 µM, […]",0.3817%
O=C1CCCN1c1cccc(N2CCC(NCCc3cscn3)CC2)c1,Percent Effect,"30.3 µM, […]",16.35%
c1cc(-c2cscn2)cc(N2CCC(NCCc3cccs3)CC2)c1,Percent Effect,"30.3 µM, […]",68.46%
Cc1cc(CN(C)C2CCN(c3cccc(-c4cscn4)c3)CC2)on1,Percent Effect,"30.3 µM, […]",19.61%
CN(Cc1cnn(C)c1)C1CCN(c2cccc(-c3cscn3)c2)CC1,Percent Effect,"30.3 µM, […]",12%
CC(C)CC(C)NC1CCN(c2cccc(-c3cscn3)c2)CC1 (configuration not stated),Percent Effect,"30.3 µM, […]",17.78%
c1ccc(-c2cccc(N3CCC(NCCc4cscn4)CC3)c2)cc1,Percent Effect,"30.3 µM, […]",97.96%
CN(Cc1nccs1)C1CCN(c2cccc(-c3cscn3)c2)CC1,Percent Effect,"30.3 µM, […]",8.314%
CN(C)CCCN(C)C1CCN(c2cccc(-c3cscn3)c2)CC1,Percent Effect,"30.3 µM, […]",61.93%
CN(Cc1ccon1)C1CCN(c2cccc(-c3cscn3)c2)CC1,Percent Effect,"30.3 µM, […]",-3.333%
CC1CN(C(=O)c2cccc(OCc3cscn3)c2)CCO1 (configuration not stated),Percent Effect,30 µM,15.03%
CNC(=O)CN([C@H]1C[C@H]2CCOC[C@H]2C1)S(=O)(=O)c1ccccc1,Percent Effect,"30.3 µM, […]",-15.54%
O=c1oc(-c2cccs2)nn1CC1(O)CCCCC1,Percent Effect,"30.3 µM, […]",-0.7487%
COc1cccc2c1OCC(NCCCOc1cccnc1)C2 (configuration not stated),Percent Effect,"30.3 µM, […]",0.7744%
O=C(O)C(F)(F)F.c1ncn(Cc2cn3c(n2)CN(CC2CCCC2)CC3)n1,Percent Effect,"30.3 µM, […]",-12.84%
CC(NCC1(N(C)C)CCOCC1)c1ccc(SC(F)F)cc1 (configuration not stated),Percent Effect,"30.3 µM, […]",43.5%
CCc1ccc(C(=O)N2CC(C(=O)NC(C)C)C3(CCOCC3)C2)cc1 (configuration not stated),Percent Effect,"30.3 µM, […]",20.17%
CN(C)C(=O)c1cnc2n1CCN(Cc1ccsc1)C2.O=C(O)C(F)(F)F,Percent Effect,"30.3 µM, […]",24.8%
Cc1ccc(C(=O)OC(C)Cn2cccn2)c(=O)[nH]1 (configuration not stated),Percent Effect,"30.3 µM, […]",9.557%
Cc1ccc(C(=O)NC(C)Cn2cccn2)c(=O)[nH]1 (configuration not stated),Percent Effect,"30.3 µM, […]",61.08%
Cc1ccc(C(=O)NCC(C)Cn2cccn2)c(=O)[nH]1 (configuration not stated),Percent Effect,"30.3 µM, […]",5.92%
CCC(O)CN1CCN(C(=O)c2ccn(C)c(=O)c2)CC1 (configuration not stated),Percent Effect,30 µM,25.79%
CSCCC(Nc1nc(C)cc(C)n1)C(=O)NC(C)(C)CO (configuration not stated),Percent Effect,"30.3 µM, […]",-4.466%
COC1CCCN(C(=O)Nc2nc(C)n(C)n2)C1 (configuration not stated),Percent Effect,"30 µM, 30.03 µM",27.05%
O=C(NCCCN1CCc2ccccc2C1)c1cccnc1O,Percent Effect,"30 µM, 30.03 µM",26.46%
O=C(c1ccoc1)N(Cc1ccccn1)C1CC1,Percent Effect,"30.3 µM, […]",-9.366%
O=C(c1ccoc1)N(Cc1ccncc1)C1CC1,Percent Effect,"30.3 µM, […]",53.31%
O=C(c1ccoc1)N(Cc1cccnc1)C1CC1,Percent Effect,"30.3 µM, […]",22.13%
CSc1ccc(-c2nc(CN3CCC(C(N)=O)CC3)c(C)o2)cc1,Percent Effect,"30.3 µM, […]",-4.149%
CSc1ccc(-c2nc(CN3CCNCC3C)c(C)o2)cc1 (configuration not stated),Percent Effect,"30.3 µM, […]",81.77%
CNC(=O)C1CCN(Cc2nc(-c3ccc(SC)cc3)oc2C)C1 (configuration not stated),Percent Effect,"30.3 µM, […]",7.886%
CSc1ccc(-c2nc(CN3CCC(CN)C3)c(C)o2)cc1 (configuration not stated),Percent Effect,"30.3 µM, […]",98.64%
CSc1ccc(-c2nc(CN3C[C@@H](C)NC[C@@H]3C)c(C)o2)cc1,Percent Effect,"30.3 µM, […]",42.57%
CSc1ccc(-c2nc(CN3CCC(NC(C)=O)CC3)c(C)o2)cc1,Percent Effect,"30.3 µM, […]",13.21%
CNS(=O)(=O)c1cc(C(=O)NC2COc3ccccc3C2)ccc1OC (configuration not stated),Percent Effect,"30.3 µM, […]",-9.324%
CN(C)C(=O)c1cccc(CCNc2ccccc2S(C)(=O)=O)c1,Percent Effect,"30.3 µM, […]",7.886%
CCN(Cc1cn(CC2CCNCC2)nn1)CC1CCCO1 (configuration not stated),Percent Effect,"30.3 µM, […]",62.19%
CN(Cc1cn(C2CCNCC2)nn1)CC1CCCO1 (configuration not stated),Percent Effect,"30.3 µM, […]",7.398%
CN(Cc1cn(CC2CCNCC2)nn1)CC1CCCCO1 (configuration not stated),Percent Effect,"30.3 µM, […]",-23.25%
Cc1ccccc1-n1cc(-c2ccnc(N3CCCC(CN)C3)n2)cn1 (configuration not stated),Percent Effect,"30.3 µM, […]",67.45%
COC[C@H]1CCCN1c1nccc(-c2cnn(-c3ccccc3C)c2)n1,Percent Effect,"30.3 µM, […]",41.43%
Cc1ccccc1-n1cc(-c2ccnc(N3CCCC(O)C3)n2)cn1 (configuration not stated),Percent Effect,"30.3 µM, […]",16.96%
COc1ccccc1N1CCN(Cc2nccc(OC)c2OC)CC1=O,Percent Effect,"30.3 µM, […]",-10.47%
CN(Cc1ccc2c(c1)OCO2)C(=O)c1ccc(C2CCCO2)s1 (configuration not stated),Percent Effect,"30.3 µM, […]",-16.35%
CC1CCCN(CCCNC(=O)Cc2csc(-c3ccoc3)n2)C1 (configuration not stated),Percent Effect,"30.3 µM, […]",9.746%
O=C(CCNc1ncccn1)NCc1ccc(Br)s1,Percent Effect,"30.3 µM, […]",14.9%
Cc1nn(C)c(C)c1CN(C)c1nc(C2CC2)nc2c(C)nn(C)c12,Percent Effect,"30.3 µM, […]",-21.06%
Cc1nn(C)c2c(N(C)Cc3cccs3)nc(C3CC3)nc12,Percent Effect,"30.3 µM, […]",56.51%
Cc1nn(C)c2c(N(C)Cc3ccco3)nc(C3CC3)nc12,Percent Effect,"30.3 µM, […]",10.49%
CN1CCOC(CNCCOc2cccc(C#N)c2)C1 (configuration not stated),Percent Effect,"30.3 µM, […]",25.34%
Cn1cccc1C(=O)NCc1cn2c(n1)CN(CC1CCOC1)CC2 (configuration not stated),Percent Effect,"30.3 µM, […]",22.42%
CC(C)CCN1CCN(C(=O)c2ccc(=O)[nH]n2)CC1,Percent Effect,"30.3 µM, […]",20.4%
Cc1cc(NC(=O)CN2CCCC2c2noc(C(C)C)n2)on1 (configuration not stated),Percent Effect,30 µM,7.102%
O=C(Cn1ccc2c(Cl)cccc21)N1CCCC1,Percent Effect,"30.3 µM, […]",16.62%
CN1CCN(C(=O)Cn2ccc3c(Cl)cccc32)CC1,Percent Effect,"30.3 µM, […]",54.77%
CC(=O)N1CCN(C(=O)Cn2ccc3c(Cl)cccc32)CC1,Percent Effect,"30.3 µM, […]",1.884%
Cc1cc(C)c(CNC(=O)N2CCN(c3ncccn3)CC2)c(=O)[nH]1,Percent Effect,"30 µM, 30.03 µM",-5.034%
COCCN1CCC(NCc2cccc(C)c2)C1 (configuration not stated),Percent Effect,30 µM,11.56%
COc1cccc(C(=O)N2CCN(CC(O)c3ccccc3)CC2)c1 (configuration not stated),Percent Effect,"30.3 µM, […]",-2.836%
O=C(C(CNCc1cccc(O)c1)c1ccccc1)N1CCOCC1 (configuration not stated),Percent Effect,"30.3 µM, […]",17.14%
Cc1cc(C)cc(CNC(c2ccccc2)c2nccn2C)c1 (configuration not stated),Percent Effect,30 µM,35.61%
CNS(=O)(=O)c1cccc(C(C)NCc2cccc(O)c2)c1 (configuration not stated),Percent Effect,"30.3 µM, […]",23.7%
COc1ccc(C(CN2CCN(C)CC2)Nc2ncccn2)cc1 (configuration not stated),Percent Effect,"30.3 µM, […]",-7.981%
Cc1cccc(CNC(CN2CCN(C)CC2)c2ccccc2)c1 (configuration not stated),Percent Effect,"30 µM, 30.03 µM",98.99%
COc1cccc(CNC(CN2CCN(C)CC2)c2ccccc2)c1 (configuration not stated),Percent Effect,"30 µM, 30.03 µM",76.19%
O=C(c1nnn(-c2ccc(F)cc2)n1)N1CCC(O)CC1,Percent Effect,"30.3 µM, […]",1.215%
O=C(c1cn(CCN2CCCCC2)nn1)N1CCSCC1,Percent Effect,"30.3 µM, […]",25.8%
CC(O)CN1CC(C)(C)CN(C(=O)CCc2ccccc2)CC1=O (configuration not stated),Percent Effect,"30.3 µM, […]",-1.72%
O=C(CN1CCOC(Cn2cccn2)C1)NCCc1ccc(F)cc1 (configuration not stated),Percent Effect,"30 µM, 30.03 µM",1.853%
COCCn1c2c(ccc1=O)CCN(C(=O)Cc1ccsc1)CC2,Percent Effect,"30.3 µM, […]",55.32%
COCCn1c2c(ccc1=O)CCN(C(=O)Cc1cccs1)CC2,Percent Effect,"30.3 µM, […]",20.34%
O=C(Cc1ccsc1)N1CCc2ccc(=O)n(CC3CC3)c2CC1,Percent Effect,"30.3 µM, […]",10.53%
O=C(O)c1cccc(S(=O)(=O)N2CCOc3ccccc32)c1,Percent Effect,30 µM,14.21%
COc1ccc(C2CC(=O)NCc3nc(N(C)C)sc32)c(O)c1 (configuration not stated),Percent Effect,"30.3 µM, […]",16.16%
COc1cc2c(cc1C1CC(=O)NCc3nc(N(C)C)sc31)CCC2 (configuration not stated),Percent Effect,"30.3 µM, […]",11.87%
COc1ccc(C(C)C)cc1C1CC(=O)NCc2nc(N(C)C)sc21 (configuration not stated),Percent Effect,"30.3 µM, […]",60.09%
C[C@@H]1CN(C2CCN(c3ccccc3)CC2)CC[C@@]1(O)C1CCOCC1,Percent Effect,"30.3 µM, […]",22.22%
C[C@@H]1CN(C2Cc3ccccc3C2)CC[C@@]1(O)C1CCOCC1,Percent Effect,"30.3 µM, […]",63.81%
C[C@@H]1CN(C2CCCCC2)CC[C@@]1(O)C1CCOCC1,Percent Effect,"30.3 µM, […]",-0.4391%
CN(C)C(=O)NC1COC2(CCN(Cc3nccn3C)CC2)C1 (configuration not stated),Percent Effect,"30 µM, 30.03 µM",3.872%
c1cnnc(N2CCCC2CNCc2nc(-c3ccoc3)no2)c1 (configuration not stated),Percent Effect,30 µM,14.13%
COC(=O)c1cccn1C1CCN(Cc2cccnc2)CC1,Percent Effect,30 µM,38.52%
